Bioassay records (PubChem)
G9a inh: G9a (human) methyltransferase inhibition; G9a H3K9 monomethylation, AlphaScreen, 2 h; AID 504332; hit rate 8.8% among 350,000; Q96KQ7; Potency, µM (series often up to 102 µM), actives largely listed as inhibitors; also: nearly all actives have a fitted effect of over 75% in size
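Methyltransferase reactions run at room temperature for 2 h (20 nM enzyme, 500 nM biotin-H3K9 peptide, 20 uM SAM) after a 15 min compound preincubation; product detected by AlphaScreen beads and anti-H3K9me1 antibody.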
BAZ2B inh: blocks human BAZ2B; Potency, µM (doses to about 114 µM), hits mostly inhibitors; AlphaScreen BAZ2B-H3K14Ac peptide displacement; hit rate 4.4% among 360,000; also: nearly all actives have a fitted effect of over 60% in size
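Inhibition is scored as reduced AlphaScreen emission. The BAZ2B/b-H3(5-23)K14Ac complex (50 nM each) in PBS pH 7.4, 0.01% Tween-20 meets compound (up to 110 uM) for 30 min at RT before bead addition.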
Six1-Eya2 blk: blocks human Six1 binding to Eya2 | activity change, % (no concentration beside the values) | AlphaScreen GST-Six1/His-Eya2 binding, biochemical; active compounds read low | AID 651725 | hit rate 0.56% among 360,000; in the data active = activity change below about -65%; inconclusive = mostly about -30% to -63%
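Compounds are tested against tagged Six1 and Eya2 proteins bridged by glutathione donor and nickel acceptor beads; after a one-hour incubation at 37 °C without light, AlphaScreen emission is recorded.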
CtBP-E1A inh: blocks the CtBP interaction with E1A; AlphaScreen GST-E1A/His-CtBP binding, 1536-well; active compounds read low; AID 651724; activity change, % (concentration not given with the values); hit rate 0.49% among 340,000; in the data active = activity change below about -65%; inconclusive = mostly about -30% to -63%
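GST-E1A and His-tagged CtBP (125 nM each as 5X stock) were preincubated with pin-transferred compound for 2 h at 37 °C in the dark, then glutathione donor and nickel acceptor beads were added for 1 h before AlphaScreen reading.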
JMJD2A Tudor inh: inhibitors of human JMJD2A Tudor domain. AlphaScreen JMJD2A-Tudor / H3K4me3 peptide binding. Potency, µM (highest dose often 114 µM), most hits filed as inhibitors. hit rate 4.4% among 390,000. AID 504339; also: nearly all actives have a fitted effect of over 50% in size
Target sequence (O75164 whole entry, looked up, the tested form may be a part): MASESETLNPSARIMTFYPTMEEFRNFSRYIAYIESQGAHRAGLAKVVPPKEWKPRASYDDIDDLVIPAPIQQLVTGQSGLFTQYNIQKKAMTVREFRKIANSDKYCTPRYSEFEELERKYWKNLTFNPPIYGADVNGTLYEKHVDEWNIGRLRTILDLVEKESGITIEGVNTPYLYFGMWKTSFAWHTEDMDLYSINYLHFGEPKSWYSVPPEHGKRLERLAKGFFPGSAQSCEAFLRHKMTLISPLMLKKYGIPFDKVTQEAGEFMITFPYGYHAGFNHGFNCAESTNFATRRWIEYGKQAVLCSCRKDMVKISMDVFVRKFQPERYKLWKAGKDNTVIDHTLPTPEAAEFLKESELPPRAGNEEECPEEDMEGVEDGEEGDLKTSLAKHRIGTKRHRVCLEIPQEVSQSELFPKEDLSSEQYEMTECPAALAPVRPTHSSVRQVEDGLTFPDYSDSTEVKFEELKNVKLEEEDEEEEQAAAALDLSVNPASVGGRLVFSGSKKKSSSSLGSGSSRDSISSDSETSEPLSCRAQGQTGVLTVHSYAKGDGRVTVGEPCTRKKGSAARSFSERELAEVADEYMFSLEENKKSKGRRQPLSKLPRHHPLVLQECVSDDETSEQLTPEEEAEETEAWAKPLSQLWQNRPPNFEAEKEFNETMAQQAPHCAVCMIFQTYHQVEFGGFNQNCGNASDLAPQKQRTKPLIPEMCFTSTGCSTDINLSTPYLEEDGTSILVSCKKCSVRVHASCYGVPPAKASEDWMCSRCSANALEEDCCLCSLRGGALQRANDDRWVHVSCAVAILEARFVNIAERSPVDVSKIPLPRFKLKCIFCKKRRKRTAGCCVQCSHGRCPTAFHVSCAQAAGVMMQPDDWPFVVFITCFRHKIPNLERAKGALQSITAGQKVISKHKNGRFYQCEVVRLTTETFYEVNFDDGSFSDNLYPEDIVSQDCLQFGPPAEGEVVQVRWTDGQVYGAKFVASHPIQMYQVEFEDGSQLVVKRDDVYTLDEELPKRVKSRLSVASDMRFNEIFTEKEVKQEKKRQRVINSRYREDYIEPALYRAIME
HP1b chromo inh: inhibitors of HP1-beta chromodomain binding to methylated histone tails; P83916; AlphaScreen HP1-beta / biotin-H3K9me3 peptide binding; Potency, µM (doses to about 114 µM), actives largely listed as inhibitors; hit rate 0.56% among 390,000; AID 540317; also: nearly all actives have a fitted effect of over 70% in size
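Compound inhibition of the preformed complex between 50 nM HP1-beta and 50 nM biotinylated H3K9me3 peptide was read by AlphaScreen. Buffer was PBS pH 7.4 with 0.01% Tween-20. Incubations ran 30 min at room temperature, with 10 ug/mL donor/acceptor beads.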
Of the large screens only hits and unclear results are named; the others gave an inactive call. Most compounds without a hit are left out; they make up all but 10% or so of the library. Unless noted, calls follow the shape of the dose curve; as a rule, active = well fitted inhibition curve with a large enough effect; inconclusive = small, poorly fitted or top-dose-only effect; inactive = no such curve, though single readings can be large or run the other way.

O=C(Cc1cccs1)NCc1ccco1	none
CC(=O)Nc1ccc(NS(=O)(=O)c2ccccc2)c2ccccc12	none
Cc1cc(C(=O)N/N=C/c2c(C)n(C)c3ccccc23)n[nH]1	none
CC12CC3CC(C)(C1)CC(C(=O)Nc1nn[nH]n1)(C3)C2	G9a inh 35.5µM, BAZ2B inh inconclusive, JMJD2A Tudor inh 20µM
O=C(C1CCC(Cn2c(=O)c3sccc3n(Cc3ccccc3)c2=O)CC1)N1CCOCC1 (centres undefined)	none (no result: Six1-Eya2 blk, CtBP-E1A inh)
O=C(CCC1CCCN(C(=O)C2(c3ccccc3)CC2)C1)N1CCN(c2ccccn2)CC1 (centres undefined)	none
COc1cccc(NC(=O)Cn2c(=O)n(CC(=O)NCc3ccc(C)cc3)c(=O)c3sccc32)c1	none (no result: Six1-Eya2 blk, CtBP-E1A inh)
Cc1[nH]c2ccccc2c1/C=N/Nc1ccc(F)cc1F	G9a inh 32µM, BAZ2B inh 45µM (no result: Six1-Eya2 blk, CtBP-E1A inh, JMJD2A Tudor inh, HP1b chromo inh)
COc1ccc(/C=C2\NC(=S)N(CC3CCCO3)C2=O)c(OC)c1C (centres undefined)	G9a inh 50.1µM, BAZ2B inh inconclusive
Cc1ccc(CN2CCSc3ccc(C(=O)N4CCN(c5cc(C)ccc5C)CC4)cc32)cc1	G9a inh inconclusive (no result: Six1-Eya2 blk, CtBP-E1A inh)
Cc1ccc(-n2ncc(C(=O)NC3CCN(Cc4ccccc4)CC3)c2C2CCN(C(=O)OC(C)(C)C)CC2)cc1C	none (no result: Six1-Eya2 blk, CtBP-E1A inh)
O=[N+]([O-])c1nn(-c2ccc(Cl)cc2)n(O)c1=NCc1cccnc1	G9a inh inconclusive, BAZ2B inh inconclusive, JMJD2A Tudor inh inconclusive
COc1ccc(CC(=O)N/N=C/c2ccc(-c3cccc(C(=O)O)c3)o2)cc1OC	G9a inh 40µM
CCc1cccc(CC)c1NC(=O)CCS(=O)(=O)c1ccc(Br)s1	G9a inh 22µM (no result: Six1-Eya2 blk, CtBP-E1A inh)
O=C(O)CC(Cn1[nH]nnc1=S)c1ccccc1 (centres undefined)	G9a inh 8.9µM, BAZ2B inh inconclusive, JMJD2A Tudor inh 50µM
COc1ccccc1N1CCN(C(=O)c2cn(CC(C)C)c(=O)c3c2c2ccccc2n3C)CC1	none (no result: Six1-Eya2 blk, CtBP-E1A inh)
Fc1ccccc1/C=N/n1c(COc2ccccc2)n[nH]c1=S	G9a inh 2.2µM, BAZ2B inh inconclusive, JMJD2A Tudor inh 32µM, HP1b chromo inh inconclusive
Cc1cc(N2CCOCC2)ccc1/C=C1\SC(=O)N(C(C)C)C1=O	none
COc1ccccc1CC(=O)Nc1ccc(OC)c(OC)c1	none
O=c1oc2ccccc2c(N2CCCCC2)c1CN1CCCC1	none
CC1CC(NC(=O)CC#N)CC(C)(C)C1 (centres undefined)	none (no result: G9a inh)
Cc1nnc(N2C(=O)C(O)=C(C(=O)c3ccco3)C2c2ccc(C(C)C)cc2)s1 (centres undefined)	G9a inh 44.7µM, JMJD2A Tudor inh inconclusive
COc1ccccc1CCn1c(=O)c(-c2ccc(F)c(F)c2)nc2cncnc21	none (no result: BAZ2B inh, Six1-Eya2 blk, CtBP-E1A inh, JMJD2A Tudor inh, HP1b chromo inh)
Cc1cc(Cl)ccc1NS(=O)(=O)c1cc2[nH]c(=O)c(=O)[nH]c2cc1C	none (no result: Six1-Eya2 blk, CtBP-E1A inh)
CC(=O)N1CCc2cc(CNS(=O)(=O)c3ccc(Cl)s3)ccc21	none (no result: Six1-Eya2 blk, CtBP-E1A inh)
CS(=O)(=O)N1CCCCC1CCN1CCCCC1 (centres undefined)	none (no result: G9a inh, BAZ2B inh)
COc1cc(OC)c(NC(=O)c2ccc(-n3cnc4cccnc43)cc2)cc1Cl	none (no result: Six1-Eya2 blk, CtBP-E1A inh)
COc1ccc(-c2onc(C)c2C)cc1S(=O)(=O)NCc1ccco1	none (no result: Six1-Eya2 blk, CtBP-E1A inh)
COC(=O)C1=C(C)N(c2ccc(OC)c(OC)c2)C(=O)/C1=C\c1ccco1	G9a inh inconclusive, BAZ2B inh 35µM
O=C(CCCC(=O)N1CCN(c2ccccc2F)CC1)c1ccccc1	none (no result: G9a inh)
CC12CCC(=O)N1C(C(=O)O)Cc1c2[nH]c2ccccc12 (centres undefined)	G9a inh inconclusive, JMJD2A Tudor inh 79.4µM
Oc1c(C(Nc2ccccn2)c2ccccc2F)ccc2cccnc12 (centres undefined)	G9a inh inconclusive, BAZ2B inh 20µM, JMJD2A Tudor inh 14.1µM (no result: Six1-Eya2 blk, CtBP-E1A inh)
Cc1ccc(S(=O)(=O)N2CCN(c3ccnc(-c4cccs4)n3)CC2)cc1	none (no result: G9a inh, BAZ2B inh, Six1-Eya2 blk, CtBP-E1A inh)
CC(C)(O)C#Cc1ccc(CN2CCCC(CO)(Cc3cccc(Cl)c3)C2)cc1 (centres undefined)	none
Nc1nccnc1C(=O)OCC(=O)c1ccc[nH]1	G9a inh 50µM
CCOCc1cc(CN2CCC(CCC(=O)NC3CC3)CC2)ccc1OC	none
Cc1ccc2c(Cl)cc(Cl)c(O)c2n1	Six1-Eya2 blk inconclusive, CtBP-E1A inh -65 (no result: G9a inh, BAZ2B inh)
Cc1ccc(-c2nnc(Nc3cccc(Cl)c3)c3ccccc23)cc1S(=O)(=O)N1CCN(C)CC1	G9a inh 7.9µM, BAZ2B inh inconclusive, JMJD2A Tudor inh inconclusive (no result: Six1-Eya2 blk, CtBP-E1A inh)
